# Compound activity as filed in PubChem.
# This is one part of a sample in which hits are shown more often than they occur.
# Marburg entry inh = inhibitors of Marburg virus binding or cell entry; Marburg virus pseudotyped entry inhibition, cell reporter; Potency, µM (highest dose often 37.8 µM), for the others: at the highest dose activity change, negative = inhibition, actives largely listed as inhibitors; actives 1.8% (n = 300,000); calls by dose curve; tested in HEK293 cells; also: potency is read from the fitted curve at half-maximal effect; % is scaled to controls: 0 for no effect and ±100 for the full control effect
# Cycloheximide cs = counter-screen hit for Shiga toxin inhibitors, cycloheximide. max response, %. actives 12% (n = 300,000). cell reporter, cycloheximide protein synthesis inhibition counterscreen; in the data active = max response mostly above about 13%, no sharp cut-off; inactive = mostly below about 14%; also: read at 38.3 µM for the half of the compounds with a filed dose; 0% is about no effect
# VACV mCherry inh = inhibitors of vaccinia virus infection (mCherry reporter signal); Potency, µM (top dose mostly 36.5 µM), for inactives: at the top dose activity change, negative = inhibition, actives largely listed as inhibitors; AID 720579; actives 0.63% (n = 310,000); Vaccinia virus mCherry reporter infection, fluorescence; calls by dose curve; tested in A549 cells; also: potency is read from the fitted curve at half-maximal effect; % is scaled to controls: 0 for no effect and ±100 for the full control effect; nearly all actives have a fitted effect of over 35% in size
# Shiga toxin inh = Shiga toxin inhibition; Vero cells, Shiga toxin protein synthesis inhibition reporter; inhibition, % at 38.7 µM; actives 9.2% (n = 290,000); AID 2315; in the data active = inhibition mostly above about 28%, no sharp cut-off; inactive = mostly below about 43%; also: 0% is about no effect
# LASV entry inh = blocks Lassa virus binding to or entry into cells | AID 540256 | Lassa virus pseudotype entry inhibition, cell reporter | Potency, µM (top dose mostly 37.9 µM), inactives show at the top dose activity change, negative = inhibition, usual class: inhibitors | actives 1.2% (n = 300,000); calls by dose curve; tested in HEK293 cells; also: potency is read from the fitted curve at half-maximal effect; % is scaled to controls: 0 for no effect and ±100 for the full control effect; nearly all actives have a fitted effect of over 50% in size
# VACV Venus inh = inhibitors of vaccinia virus (Venus reporter); actives 0.46% (n = 330,000); Vaccinia virus Venus reporter expression, fluorescence; Potency, µM (titrated, usually from 36.5 µM), inactives show at the highest dose activity change, negative = inhibition, usual class: inhibitors; AID 720580; calls by dose curve; tested in A549 cells; also: potency is read from the fitted curve at half-maximal effect; % is scaled to controls: 0 for no effect and ±100 for the full control effect; nearly all actives have a fitted effect of over 30% in size
# * hit, by the source's call; i = inactive; u = inconclusive; x = no result shown; [ ] = remark or other dose.
SMILES,Marburg entry inh,Cycloheximide cs,VACV mCherry inh,Shiga toxin inh,LASV entry inh,VACV Venus inh
Cc1ccc(NC(=O)N2CCC(c3ccccc3)C2)cc1C (stereo not given),u,52.6*,-12.2%,100.7*,u,0.4%
O=C(CS(=O)(=O)c1ccccc1)Nc1ccc(Br)cn1,-5.4%,19.4*,-14.8%,26.3*,28.0%,-13.9%
COc1ccccc1NC(=O)CSc1nc2ccccc2c(=O)n1CCC(=O)NC1CCCCC1,x,x,-6.0%,x,-0.2%[46.1 µM],0.2%
Cc1ccc(N2C(=O)CS(=O)C(c3ccccc3)C2=O)cc1C (stereo not given),u,28.0*,-4.0%,65.3*,-2.2%,-10.2%
Cc1cc(/C=C2/SC(=O)NC2=O)c(C)n1-c1ccc(N2CCOCC2)cc1,u,8.2,-4.8%,23.5,u,-7.7%
CCCC(C(=O)NC1CCCC1)N(C(=O)Cn1nnc(-c2ccc(C)o2)n1)c1ccccc1OC (stereo not given),u,-1.6,x,-9.5,-22.4%,x
O=C1c2ccc(O)c(O)c2C(=O)c2c(O)ccc(O)c21,x,x,46.2%,x,x,70.3%
Nc1nnc(/C=C/c2cccc([N+](=O)[O-])c2)s1,x,41.6*,x,29.2,x,x
CC(=O)c1ccc(N2CCN(c3nc4c(S(=O)(=O)c5ccc(C)c(C)c5)nnn4c4ccc(Cl)cc34)CC2)cc1,5.3%[46.1 µM],x,-1.1%,x,x,-16.4%
Cc1ccc(-c2ccccc2NC(=O)CCl)o1,u,15.9*,x,51.2,-22.0%,2.3%
CCCc1sc(N/N=C/c2ccccn2)nc1-c1ccc(Br)cc1,u,6.1,u,19.2,5.17µM*,-8.5%
Cc1nn(C)c(C(=O)N/N=C/c2cccc3ccccc23)c1Cl,7.5%,10.7*,-1.4%,42.9*,u,-14.4%
CS(=O)(=O)N(CC(=O)Nc1ccccc1F)C1CCCCC1,x,-1.8,x,x,x,x
CCOC(=O)c1c(CSC(=N)N)n(-c2ccc(Br)cc2)c2cc(Br)c(OC(C)=O)cc12,13µM*,-7.4,-19.1%,-22.3,u,-14.0%
CCn1c(SCC(=O)Nc2ccc(OC)cc2)nc2c(c1=O)SCC2,-9.7%,9.6,-14.7%,-2.9,14.9%,-9.1%
CCOc1ccc(CNc2ccc(CNc3ncn[nH]3)cc2)cc1,x,6.4,x,-2.1,x,x
Cc1ccc(OCc2cc(C(=O)N(CCO)Cc3cccs3)no2)cc1C,-9.7%,50.8*,-3.4%,160.4*,u,-17.7%
Cc1cccc(-c2cc3nc(C)cc(NCCCN(C)C)n3n2)c1,u,-2.1,-23.2%,-11.7,u,-14.4%
CCc1nnc2c3ccccc3nc(Nc3cc(C)cc(C)c3)n12,u,x,-15.7%,x,-24.8%[46.1 µM],-10.0%
Cc1nc2c(o1)CCc1ccccc1[C@H]2N1CCN(C)CC1,-14.9%,x,x,x,x,x
Cc1ccc(C)c(OCC(=O)Nc2ccc3c(c2)OCO3)c1,u,47.8*,-19.6%,42.3*,16.5%,-8.2%
CC(C)CC(OC(=O)c1ccco1)C(=O)NC1CCCCC1 (stereo not given),-8.5%,16.6*,i,17.7,u,-15.9%
COC(=O)/N=C(/Cc1ccc(OC)cc1)c1ccc(OC)cc1,18.8%[46.1 µM],17.5*,-6.5%,55.9*,26.7%,-1.1%
Fc1ccc(NC2=NCCCCC2)cc1,-5.0%[46.1 µM],1.0,-7.3%,-4.1,x,-2.6%
CCN(CC)CCNc1ccc(CO)c2sc3ccccc3c(=O)c12,11.2µM*,-3.0,-22.5%,-14.8,u,u
SMILES,Marburg entry inh,Cycloheximide cs,VACV mCherry inh,Shiga toxin inh,LASV entry inh,VACV Venus inh
CCc1ccc(-c2nc(CS(=O)CC(=O)NC3CC3)c(C)o2)cc1 (stereo not given),x,10.3,1.2%[7.34 µM],12.1,x,1.4%[7.34 µM]
CC1=CC[C@@H](COc2ccccc2)O[C@@]2(C1)C(=O)N(Cc1ccc(Br)cc1)c1ccccc12,25.0%[14.2 µM],x,x,x,x,x
Cc1ccc(C(=O)N2CC=C(c3ccccc3)CC2)o1,0.4%[46.1 µM],x,i,x,-3.2%,-7.0%
O=C(CCC1CCCCC1)Nc1ccccc1-c1ccccc1,-27.2%,-1.9,x,3.2,3.3%,x
Cc1cc(Nc2cccc(Cl)c2)n2ncnc2n1,-3.0%,-2.3,-1.2%,-10.7,4.1%,-9.5%
CCOC(=O)C(C#N)C(=N)C1C(=O)OC2CCCCC21 (stereo not given),x,x,i,x,x,-4.2%
COC(=O)C12OCC34C(CC5C(C)=C(O)C(=O)CC5(C)C3C(O)C1O)OC(=O)C(OC(=O)C=C(C)C)C24 (stereo not given),u,x,31.6µM*,x,u,u
